Source: PubChem BioAssay
Rpn11 inh: Rpn11 (human) deubiquitinase inhibition; O00487; human 26S proteasome, Ub4-pepOG fluorescence polarization; 20S core pre-blocked with epoxomicin; 360,000 compounds, 0.59% hits; inhibition, % at 20 µM;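 active = inhibition at 20 µM, scaled to each plate's controls, above about 33%, limit read from the data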
TPT1 inh: C. albicans TPT1 enzyme inhibition. inhibition, % at 5 µM. 300,000 compounds, 0.81% hits. recombinant caTPT1, FP RNA substrate dephosphorylation;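 active = inhibition above the mean of all tested compounds plus 3 SD, set per screening campaign, cut at about 24% in these data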
Myeloid diff 2: promotes myeloid progenitor differentiation | ER-HoxA9 myeloid progenitors, lysozyme-GFP differentiation, flow cytometry | AID 624256 | calls only at 10 µM | 360,000 compounds, 1% hits;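 active = normalized GFP-positive differentiation at or above the plate's own cutoff, the solvent-only control mean plus 3 SD; inconclusive = no clear call, values can overlap the other calls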;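 also: cells exposed to compound for four days before flow analysis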
HNF4A DNA FP: change in binding of human HNF4 alpha to DNA | P41235 | HNF4a-FITC DNA binding, fluorescence polarization, 1 h | activity change, % at 10 µM | 360,000 compounds, 0.3% hits; in the data active = activity change above about 30%, passing the limit was not always enough
Target sequence (P41235 whole entry, looked up): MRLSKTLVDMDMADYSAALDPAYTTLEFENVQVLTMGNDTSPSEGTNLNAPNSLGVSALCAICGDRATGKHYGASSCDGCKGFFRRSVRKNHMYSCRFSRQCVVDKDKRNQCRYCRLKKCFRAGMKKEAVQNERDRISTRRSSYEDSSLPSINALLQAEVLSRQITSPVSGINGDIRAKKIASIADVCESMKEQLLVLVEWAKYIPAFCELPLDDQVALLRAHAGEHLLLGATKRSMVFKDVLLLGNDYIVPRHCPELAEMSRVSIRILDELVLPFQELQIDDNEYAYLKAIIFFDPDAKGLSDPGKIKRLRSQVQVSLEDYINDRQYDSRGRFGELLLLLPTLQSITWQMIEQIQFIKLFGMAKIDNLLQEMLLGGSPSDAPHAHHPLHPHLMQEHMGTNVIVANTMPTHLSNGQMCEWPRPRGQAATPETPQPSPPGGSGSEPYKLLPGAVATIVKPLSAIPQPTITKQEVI
Rpn11 confirm: Rpn11 inhibition confirmation, single concentration; shares compounds with Rpn11 inh; purified human 26S proteasome, Ub4-pepOG fluorescence polarization; proteasome pretreated with epoxomicin; inhibition, % at 20 µM; 1,900 compounds, 29% hits; AID 602318
MMP-2 counter: counter-screen for RPN11 inhibitors: inhibition of human MMP-2. recombinant MMP-2, FRET peptide cleavage fluorescence. inhibition, % at 20 µM. AID 602330. shares compounds with Rpn11 inh. 1,900 compounds, 4% hits;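 also: human MMP-2 activated beforehand with APMA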
Thrombin FP: thrombin (bovine) inhibition counter-screen. shares compounds with Rpn11 inh. bovine thrombin cleavage of Ub4-pepOG, fluorescence polarization. inhibition, % at 20 µM. 1,900 compounds, 13% hits. AID 602333;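 active = mean inhibition at least 40% at 20 µM, or signal 3 deviations below plate average, so some actives read negative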
Large screens that a line does not name were inactive (follow-up assays come after a bar, where shown). Only some compounds are listed: those with a hit (about 2.1% of all), similar ones and a draw of the others. Rule as the data show it, unless noted: active = inhibition above about 40%; inactive = the rest.

O=C(CN1CCCCC1)Nc1ccc(N2CCCCCC2)cc1	Rpn11 inh 88, HNF4A DNA FP 72 | Rpn11 confirm inactive | MMP-2 counter inactive | Thrombin FP inactive
Cc1cccn2cc(COc3cccc([N+](=O)[O-])c3)nc12	none
CCc1ccccc1NC(=O)N1CCCC(CCC(=O)N(C)CCc2ccccn2)C1 (stereo not given)	Rpn11 inh 36 | Rpn11 confirm inactive | MMP-2 counter inactive | Thrombin FP inactive
CO/N=C(/C(=O)N[C@@H]1C(=O)N2C(C(=O)O)=CCS[C@H]12)c1cnc(N)s1	Rpn11 inh 64 | Rpn11 confirm 85 | MMP-2 counter inactive | Thrombin FP inactive
CCNC(=O)C1(C)CCCN(C(=O)c2ccc(C(F)(F)F)nc2C)C1 (stereo not given)	none (no result: TPT1 inh)
O=C(O)c1cccnc1SCC(=O)N1CCCc2ccccc21	none
CC1(C(=O)O)Sc2[nH]c(=O)sc2C2c3ccccc3OC(=O)C21 (stereo not given)	Rpn11 inh 48, HNF4A DNA FP 39 | Rpn11 confirm inactive | MMP-2 counter inactive | Thrombin FP inactive
Cc1cc2ncn(/N=C/c3ccc([N+](=O)[O-])s3)c2cc1C	Rpn11 inh 40.7, Myeloid diff 2 inconclusive | Rpn11 confirm inactive | MMP-2 counter inactive | Thrombin FP inactive
COc1ccc(N(CC(=O)N/N=C/c2cccs2)S(=O)(=O)c2ccccc2)cc1	none
CCOC(=O)C1=C(C)Nc2sc(C(=O)c3ccc(F)cc3)c(N)c2C1c1ccc(C(=O)OC)cc1 (stereo not given)	Rpn11 inh 38 (no result: Myeloid diff 2) | Rpn11 confirm inactive | MMP-2 counter inactive | Thrombin FP inactive
CC1CCCN(C(=O)C2CCN(S(=O)(=O)c3cccc4nonc34)CC2)C1 (stereo not given)	none
Clc1ccc(CN2CCC(c3nc4ccc(Cl)cc4[nH]3)CC2)cc1	Rpn11 inh 54.6 | Rpn11 confirm inactive | MMP-2 counter inactive | Thrombin FP inactive
CC(C)(C)NC(=O)C[C@H]1C[C@H](C(=O)N2CCCCC2)[C@@]2(CCc3ccccc3)c3[nH]c4cc(-c5ccco5)ccc4c3CCN2C1=O	Rpn11 inh 53.0 (no result: TPT1 inh) | Rpn11 confirm inactive | MMP-2 counter inactive | Thrombin FP inactive
COc1ccc(/C(C)=N/NC(=O)c2nnn(-c3nonc3N)c2-c2ccccc2)cc1	Rpn11 inh 80 | Rpn11 confirm 93 | MMP-2 counter inactive | Thrombin FP inactive
Cc1ccc(-n2nc3c(N4CCC(C(=O)N5CCN(C)CC5)CC4)nnc(C)c3c2C)cc1	Rpn11 inh 41 | Rpn11 confirm inactive | MMP-2 counter inactive | Thrombin FP inactive
COc1cc(/C=C2\SC(=S)N(Nc3ccccc3)C2=O)ccc1O	Rpn11 inh 112, HNF4A DNA FP 37 | Rpn11 confirm 72 | MMP-2 counter inactive | Thrombin FP 101
O=C(N/N=C/c1ccc2c(c1)OCO2)c1sc2cc(Cl)ccc2c1Cl	Rpn11 inh 105 | Rpn11 confirm inactive | MMP-2 counter inactive | Thrombin FP inactive
O=C(NCCCN1CCCCCC1)c1cc2c(=O)oc3ccccc3c2s1	Rpn11 inh 64 | Rpn11 confirm inactive | MMP-2 counter inactive | Thrombin FP inactive
O=C(Cc1ccc(Cl)cc1)Nc1ccc(NC(=O)c2ccccc2)cc1	none
O=C(C[C@H]1C[C@H](C(=O)N2CCOCC2)[C@@]2(CCC3CCCC3)c3[nH]c4cc(-c5ccco5)ccc4c3CCN2C1=O)NCCc1ccccn1	none (no result: TPT1 inh)
CC(C)C(=O)Nc1cc(C(F)(F)F)ccc1-n1ccnc1	none
CC[C@]12c3[nH]c4cc(-c5ccco5)ccc4c3CCN1C(=O)[C@@H](CC(=O)NCC13CC4CC(CC(C4)C1)C3)C[C@@H]2C(=O)N1CCN(C(=O)C2CC2)CC1	none (no result: TPT1 inh)
CCC(C)NC(=O)C1c2cc(OC)c(OC)cc2C(=O)N(C)C1c1cccs1 (stereo not given)	Rpn11 inh 158.3 | Rpn11 confirm inactive | MMP-2 counter inactive | Thrombin FP inactive
O=C1c2ccccc2C(=O)c2cc(N3CCCCC3)ccc21	Rpn11 inh 43, Myeloid diff 2 active (no result: TPT1 inh) | Rpn11 confirm inactive | MMP-2 counter inactive | Thrombin FP inactive
COc1ccc(Cc2c(-c3ccccc3)nc3c(C)cc(Br)cn23)c(C)c1	Rpn11 inh 63 (no result: TPT1 inh) | Rpn11 confirm inactive | MMP-2 counter 47 | Thrombin FP inactive
CSCCC(NC(=O)COc1ccccc1)C(=O)OCC(=O)c1ccccc1 (stereo not given)	none
Cc1ccc(S(=O)(=O)N2[C@@H](c3ccc(Cl)c(Cl)c3)C(C(=O)O)=C[C@H]2CC2CCCC2)cc1	Rpn11 inh 57 (no result: TPT1 inh) | Rpn11 confirm inactive | MMP-2 counter inactive | Thrombin FP inactive
CCOCCOc1cc(NCc2ccccc2)c2ncn(C(C)C)c2c1	none (no result: TPT1 inh)
CC(C)N(C)Cc1nnnn1CC(=O)NCCc1cccc(C(F)(F)F)c1	none
Cc1ccc(-c2nn(-c3ccccc3)cc2/C=C2\SC(=S)N(CC(=O)O)C2=O)cc1	none
C/C(C/C(C)=C1/SC(=S)NC1=O)=C1\SC(=S)NC1=O	Rpn11 inh 76.1 (no result: TPT1 inh) | Rpn11 confirm 41.2 | MMP-2 counter inactive | Thrombin FP inactive
COc1cccc(-c2ccc3nnc(SCC(=O)Nc4ccc(NC(C)=O)cc4)n3n2)c1	none
O=C(CCc1ccccc1)NC(=S)Nc1ccccc1[N+](=O)[O-]	none
COc1ccccc1Cc1c(-c2ccc(Cl)cc2)nc2ccc(Br)cn12	Rpn11 inh 41.2 (no result: TPT1 inh) | Rpn11 confirm 40.5 | MMP-2 counter inactive | Thrombin FP 50.8
COc1ccc(Nc2nc(-c3c[nH]c4ccccc34)cs2)cc1	Rpn11 inh 48, Myeloid diff 2 active | Rpn11 confirm inactive | MMP-2 counter inactive | Thrombin FP inactive
CC1(C)CC(=O)C2=C(C1)OC(N)=C(C#N)C2C1CC=CCC1 (stereo not given)	none
O=C(COC(=O)c1ccc(S(=O)(=O)N2CCc3ccccc3C2)cc1)NC1CCS(=O)(=O)C1 (stereo not given)	Rpn11 inh 49 | Rpn11 confirm inactive | MMP-2 counter inactive | Thrombin FP inactive
O=c1[nH]c(/C=C/c2ccccc2Cl)nc2ccccc12	Rpn11 inh 75.0, Myeloid diff 2 inconclusive, HNF4A DNA FP 79.5 | Rpn11 confirm inactive | MMP-2 counter inactive | Thrombin FP inactive
C#CCOCCOCCOCCNc1nc(N2CCN(C(=O)[C@H](Cc3cc4ccccc4[nH]3)n3cc([C@@H](N)C(C)CC)nn3)CC2)nc(N2CCN(C(=O)[C@H](CCCCN)n3cc([C@@H](N)CO)nn3)CC2)n1 (stereo not given in full)	none (no result: Rpn11 inh, Myeloid diff 2, HNF4A DNA FP)
